In the library only some 1.5% were active in any assay of this set; here they are far more common.
NOD2-RIPK2 inh: inhibitors of human NOD2-RIPK2 interaction; O43353; CHO BLA complementation NOD2-RIPK2, CCF4 ratio; inhibition, % at 4.98 µM; 360,000 tested, 0.38% active; AID 624267; in the data active means inhibition above about 21%;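 further: 0% = vehicle only and 100% = reference blocker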
TLR4 MyD88 comp: blocks binding of human TLR4 to MyD88; O00206+Q99836; HeLa CL3-4 TLR4/MyD88 BLA complementation, FRET ratio; inhibition, % at 8.4 µM; 200,000 tested, 0.18% active; in the data active means inhibition above about 25%;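 further: 0% = vehicle and 100% = reference inhibitor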
Myeloid diff MLP: compounds promoting myeloid differentiation; ER-HoxA9 myeloid progenitors, lysozyme-GFP differentiation, flow cytometry; calls only at 10 µM; 360,000 tested, 1% active; AID 624256;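 active means normalized GFP-positive differentiation at or above the plate's own cutoff, the solvent-only control mean plus 3 SD; inconclusive means no clear call, values can overlap the other calls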;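 further: cells exposed to compound for four days before flow analysis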
TLR9-MyD88 block: blocks human TLR9 binding to MyD88 | Q9NR96+Q99836 | CHO BLA complementation TLR9-MyD88, CCF4 FRET ratio | inhibition, % at 4.98 µM | 340,000 tested, 0.21% active;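 active means inhibition above the mean over all tested compounds plus 3 SD, cut at about 21% in these data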;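 further: 0% = DMSO only wells and 100% = clavulanate BLA inhibitor control wells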
Myeloid diff CP1: myeloid differentiation induction; shares compounds with Myeloid diff MLP; ER-HoxA9 myeloid progenitors, GFP/Mac1 double-positive flow; calls only; 2,300 tested, 2% active; AID 651706;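 active means share of green or green-and-red cells above 9 and 9% in run 1 or 4 and 3% in run 2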
GFP autofluor: counter-screen for myeloid differentiation promoters: compound fluorescence; shares compounds with Myeloid diff MLP; ER-HoxA9 myeloid progenitors, no estrogen, GFP autofluorescence flow cytometry; vehicle wells 0%, positive control 100%; fluorescence response, % (concentration not given with the values); 2,300 tested, 7.4% active; AID 651707;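 active means over 5% cells positive for green fluorescent reporter, or over 2% positive for both it and APC stain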;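 further: range taken on the double positive population between DMSO and positive control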
The depositor's hits bear a star; i = inactive; ? = inconclusive; / = no result shown; + = active, no number.

SMILES | NOD2-RIPK2 inh | TLR4 MyD88 comp | Myeloid diff MLP | TLR9-MyD88 block | Myeloid diff CP1 | GFP autofluor
Nc1cc(Nc2ccccc2)ccn1 | -7.3 | / | + | 9.0 | i | 2.4
COc1cccc(-c2oc3c(c2-c2ccc(OC)nc2)C(O)CCC3)c1 (stereo not given) | 4.2 | / | i | / | / | /
COc1ccc(CNC[C@H]2O[C@@H](n3ccc(=O)[nH]c3=O)[C@H](O)[C@@H]2O)cc1 | -3.2 | / | i | / | / | /
COc1ccc(CN2C(=O)c3ccccc3C2c2nnnn2-c2ccc3c(c2)OCCO3)cc1OC (stereo not given) | -4.5 | / | i | / | / | /
Cc1ccc(C(=O)OCCc2c(C)[nH]n(-c3ccccc3)c2=O)cc1 | -10.9 | 1.7 | i | -5.0 | i | 0.3
CC(=O)OCCn1c(C)[n+](CCOC(C)=O)c2cc(Cl)c(Cl)cc21 | -7.6 | -3.9 | i | 3.2 | / | /
Cc1ccc(NC(=O)CN(C)Cc2cc(=O)n3ccsc3n2)cc1 | 4.5 | / | i | -2.3 | i | 1.3
CCc1nc2ccc(C(=O)NCc3ccc(OC)cc3)cn2c1N(C)C(=O)Cc1ccccc1 | 2.3 | / | i | / | / | /
CC1CCN(C(=S)Nc2cccc(S(=O)(=O)N(C)C)c2)CC1 | 2.3 | -5.8 | + | 2.2 | i | 0.3
COc1ccccc1-c1noc2c1C(=O)N(Cc1cn(-c3ccccc3OC)nn1)CC2 | -6.1 | / | i | / | / | /
N#C/C(=C\c1cc(Cl)cc(Cl)c1O)C(=O)NC1CCCCC1 | -3.5 | -12.0 | i | 9.0 | i | 0.3
N#Cc1c(C(F)(F)F)cc(-c2ccccc2)nc1SCC(=O)Nc1sc2c(c1C#N)CCC2 | -3.6 | -7.5 | i | 4.9 | i | 0.0
C[C@@H](NC(=O)[C@@H]1CCCN1C(=O)[C@@H]1CCCN1C(=O)c1cccs1)c1ccccc1 | -0.7 | / | i | / | / | /
CC(=O)Nc1cc(-c2cccc(C(=O)NCCN(C)C)c2)cn2c(-c3ccc(S(C)(=O)=O)cc3)cnc12 | -3.8 | / | + | / | i | 5.3*
CC(C)OC(=O)CC(=O)CSc1nc(-c2ccc(F)cc2)cc(-c2ccccc2)c1C#N | 11.2 | -12.3 | i | 0.0 | / | /
CCCC[n+]1ccn(-c2nc3ccccc3nc2[N-]S(=O)(=O)c2cccs2)c1 | -13.0 | / | i | -7.3 | / | /
O=C1c2ccccc2/C(=C\c2ccc(Br)s2)N1c1ccccc1 | -1.3 | / | i | -26.5 | / | /
CCOC(=O)c1c(/N=C/c2ccc(OC)cc2O)sc2c1CCN(C)C2 | -1.8 | / | i | 2.4 | / | /
Cc1c(C(=O)N2CCC(C)CC2)oc2ccc3c(c12)C(O)CC1(CCCCC1)O3 (stereo not given) | 3.0 | / | + | 0.8 | i | 0.9
O=C(c1ccc(-c2ccc([N+](=O)[O-])cc2)o1)N1CCCCCCC1 | 3.8 | / | + | -5.5 | i | 0.0
CCOC(=O)N1CCN(C(=O)c2ccc(Cn3c(=S)[nH]c4cc(OCC)c(OCC)cc4c3=O)cc2)CC1 | 1.4 | -3.5 | + | 8.7 | i | 0.0
O=c1[nH]c2cc3ccccc3cc2nc1-c1nnnn1Cc1ccccc1 | -1.5 | / | i | / | / | /
COc1ccc(-n2c(N)c(C(=O)NCC3CCCO3)sc2=S)cc1 (stereo not given) | 1.9 | -1.8 | + | 3.2 | i | 0.0
COCCN1C[C@@H](CO)O[C@@H](n2cnc3c(NCCO)ncnc32)C1 | -12.4 | / | i | / | / | /
Cn1c(=O)[nH]c(=O)c2c1nc(Br)n2CCCc1ccccc1 | / | -4.1 | / | / | / | /
SMILES | NOD2-RIPK2 inh | TLR4 MyD88 comp | Myeloid diff MLP | TLR9-MyD88 block | Myeloid diff CP1 | GFP autofluor
COc1ccc(-c2nn(C)c(=O)c3ccccc23)cc1NC(=O)Cn1nc(C)c2ccccc2c1=O | -14.5 | 3.6 | + | 5.6 | i | 0.0
COc1ccc(C(C#N)=C2C=CC(=NO)C=C2)cc1 | 9.1 | / | ? | 10.6 | / | /
O=C(NN1C(=O)c2ccccc2NC1c1ccco1)c1ccccc1 (stereo not given) | -6.4 | -1.7 | + | 1.0 | i | 0.5
COC(=O)CN(C#N)c1nc(N(C)C)nc(N(C)C)n1 | -9.7 | -4.5 | i | 3.0 | / | /
O=C(/C=C/c1ccc([N+](=O)[O-])s1)N1CCCCC1 | -10.9 | 0.7 | ? | 6.2 | / | /
CCCCOCCCNC(=O)C[C@@H]1C[C@@]2(C(=O)OCC)CCCC=C2N(Cc2ccc3c(c2)OCO3)C1=O | 7.5 | / | i | / | / | /
CN1C(=O)c2cccc3c(Cl)ccc(c23)C1=O | 0.1 | -3.7 | i | 2.8 | / | /
Cc1ccc(-n2nnnc2CNC(=O)c2ccc([N+](=O)[O-])o2)cc1C | 0.4 | / | + | 1.3 | i | 0.0
Nc1nnc(N)c2ccccc12 | -2.8 | 3.5 | + | -3.4 | i | 0.0
Cc1ccc(S(=O)(=O)c2c(N)n(Cc3ccco3)c3nc4ccccc4nc23)cc1 | -1.3 | -7.2 | i | 8.5 | / | /
Cc1ccc(-n2nnnc2Sc2nc([N+](=O)[O-])nn2C)cc1 | -5.0 | 5.6 | + | -7.3 | i | 0.0
CCc1nc2ccc(C(=O)N(C)Cc3ccccc3)cn2c1N(CC)CCN(C)C | -1.8 | / | i | / | / | /
CCC(C)c1c(O)nc(SCC(=O)N2CCOCC2)[nH]c1=O (stereo not given) | 2.5 | 18.7 | i | 11.8 | i | 0.0
CCN(CC)c1ccc2cc(-c3nnc(-c4ccc(Br)cc4)o3)c(=O)oc2c1 | / | 10.8 | / | / | / | /
COc1ccc(NC(=O)c2sccc2SCc2cccc(C(F)(F)F)c2)cc1 | 4.2 | -8.2 | i | 7.0 | i | 0.3
COC(=O)c1cc(NS(=O)(=O)c2ccc(C)c3ccccc23)ccc1N1CCOCC1 | 3.3 | / | i | 5.7 | i | 0.3
CSc1nnc(-c2cc3c(s2)-c2ccccc2CC3)o1 | 4.0 | -19.4 | i | -4.3 | / | /
Cc1cc(C)cc(NC(=O)/C=C/c2ccc([N+](=O)[O-])s2)c1 | 8.7 | 2.3 | ? | -0.8 | / | /
C=CCNC(=O)c1ccc(N(CC=C)S(C)(=O)=O)cc1 | -24.2 | -6.5 | + | -6.9 | i | 0.0
O=C1OC(c2ccc(O)cc2)(c2ccc(O)cc2)c2ccccc21 | -9.9 | -2.2 | i | -2.5 | / | /
O=[N+]([O-])c1cc([N+](=O)[O-])c(Oc2cccc(Cl)c2Cl)cc1NN1CCCCC1 | -15.3 | / | i | -5.8 | / | /
COc1ccc(S(=O)(=O)N2CCCN(Cc3cccc(F)c3)CC2)cc1 | -1.4 | 10.1 | i | 7.8 | i | 0.9
Cc1ccccc1C(=O)N=c1ccn(-c2nc3ccccc3nc2NS(=O)(=O)c2ccc(F)cc2)cc1 | -2.5 | / | i | 13.1 | / | /
C[C@@H]1CN([C@@H](C)CO)C(=O)c2cccc(NS(C)(=O)=O)c2O[C@H]1CN(C)Cc1ccc(Oc2ccccc2)cc1 | 0.8 | / | i | -8.3 | i | 0.0
